Molecules are shown by their SMILES. “And” between values parts separate entries of the source, which are not always exact repeats. Equal entries are not always repeated. Records with an inconclusive call do not appear. The source made the active and inactive calls. Unless noted, the call rests on the fitted dose curve.

Experiment [1] can be described thus: qHTS assay for small molecule agonists of retinoid X receptor alpha signaling (AID 588544).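 On activation: 0% = DMSO basal wells and 100% = reference agonist.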 The settings on record: HEK293T RXRa-UAS-bla, beta-lactamase reporter, 18 h; 530 nm emission.
Experiment [2] addresses Retinoic acid receptor RXR-alpha (Homo sapiens) (UniProt P19793). Described as above. The settings on record: HEK293T RXRa-UAS-bla, beta-lactamase reporter, 18 h; series mostly up to 76.7 µM.
The target in experiment [3] is Thyroid hormone receptor beta (Homo sapiens) (UniProt P10828). Put plainly: qHTS assay for small molecule agonists of thyroid hormone receptor beta signaling (AID 588545).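 Further: 0% = DMSO only and 100% = 10 nM T3.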 As to conditions: TR-UAS-bla GripTite HEK 293, beta-lactamase ratio, agonist mode, 18 h, percent of T3 response, DMSO as zero; series mostly up to 76.7 µM. The essentials:
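Efficacy and EC50 values derive from Hill fits of qHTS titration data, normalized to 10 nM T3 and DMSO-only wells. HEK 293 reporter cells were stimulated for 18 hrs at 37 C, with beta-lactamase activity measured by CCF4 fluorescence.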

A short description of experiment [4]: qHTS assay for small molecule antagonists of retinoid X receptor alpha signaling (AID 588546; active means well fitted inhibition curve with a large enough effect in the signal ratio, with a control signal flat, not every such curve was filed as active; the % refers to the signal ratio;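 further: cells stimulated with 9-cis-retinoic acid as agonist; on the % scale 0 is the no-effect control and ±100 the full control effect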). The settings on record: HEK293T RXRa-UAS-bla, beta-lactamase ratio, antagonist mode; measured here: W530 green channel, cytotoxicity proxy. The essentials:
(§1)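 Beta-lactamase reporter inhibition, read as CCF4 fluorescence ratio (ex 405, em 460/530 nm) after 2 h at RT. HEK293T UAS-bla cells, 2500/well, were stimulated with 9-cis-RA at 500 or 100 nM final alongside test compound for 18 h at 37 C.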

The target in experiment [5] is Thyroid hormone receptor beta (Homo sapiens) (UniProt P10828). Description: qHTS assay for small molecule antagonists of thyroid hormone receptor beta signaling (AID 588547; active means well fitted inhibition curve with a large enough effect in the signal ratio, with a control signal flat, not every such curve was filed as active; the % refers to the signal ratio;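 further: cells stimulated with 0.4 nM T3 agonist during compound exposure; on the % scale 0 is the no-effect control and ±100 the full control effect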). As to conditions: TR-UAS-bla HEK293, beta-lactamase ratio, antagonist mode, 18 h. The essentials: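 Inhibition of T3-driven (0.4nM final) beta-lactamase reporter activity was measured over 0.59 nM to 92 uM compound after 18 h at 37 C. The cells were GripTite HEK293 TR-UAS-bla in charcoal/dextran-stripped serum, with CCF4 ratio read-out and IC50 from Hill fits.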
Thyroid hormone receptor beta (Homo sapiens), sequence (P10828 whole entry, looked up): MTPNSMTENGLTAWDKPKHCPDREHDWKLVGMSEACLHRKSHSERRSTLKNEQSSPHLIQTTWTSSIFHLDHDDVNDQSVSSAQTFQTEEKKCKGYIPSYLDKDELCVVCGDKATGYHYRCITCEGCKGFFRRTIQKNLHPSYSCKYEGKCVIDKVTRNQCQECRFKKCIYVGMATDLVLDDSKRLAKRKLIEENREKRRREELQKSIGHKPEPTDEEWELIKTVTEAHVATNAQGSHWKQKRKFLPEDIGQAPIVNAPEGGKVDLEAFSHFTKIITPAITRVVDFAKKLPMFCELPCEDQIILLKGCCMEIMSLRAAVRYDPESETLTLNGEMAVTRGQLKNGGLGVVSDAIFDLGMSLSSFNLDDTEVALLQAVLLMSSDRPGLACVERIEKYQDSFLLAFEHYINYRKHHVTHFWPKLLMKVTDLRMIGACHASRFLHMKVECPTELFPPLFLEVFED

Experiment [6] has as its target Voltage-gated inwardly rectifying potassium channel KCNH2 (Homo sapiens) (UniProt Q12809). Put plainly: qHTS Assay for Small Molecule Inhibitors of the Human hERG Channel Activity (AID 588834; active means well fitted curve in the direction sought with a large enough effect; an effect the other way counts as inactive or inconclusive;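 further: top concentration of the series differs between compounds; on the % scale 0 is the no-effect control and ±100 the full control effect; lower thallium flux fluorescence means stronger hERG block; nearly all actives have a fitted effect of over 50% in size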). As to conditions: U2OS BacMam hERG, FluxOR thallium flux fluorescence; series mostly up to 92.2 µM. In outline: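 Thallium serves as surrogate for K+ influx through BacMam-delivered hERG in U2OS cells. Compounds are added for about 10 minutes after dye loading; stimulation buffer then starts flux, monitored kinetically on FDSS.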

Experiment [7] in a line: qHTS assay for small molecule agonists of the antioxidant response element (ARE) signaling pathway (AID 651741; active means well fitted activation curve with a large enough effect in the signal ratio; the % refers to the signal ratio; further: % of control where 0% means no effect). As to conditions: HepG2 ARE-bla reporter, beta-lactamase FRET ratio, 16 h; series mostly up to 96 µM. The essentials: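 Agonist activity is measured as ARE-driven beta-lactamase expression in a stable HepG2 reporter line, using 16 h compound treatment at 37 C and a FRET substrate fluorescence readout after 2 h.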

Experiment [8] is described as follows: qHTS assay for small molecule activators of the p53 signaling pathway (AID 651743; active means well fitted activation curve with a large enough effect in the signal ratio, not every such curve was filed as active; the % refers to the signal ratio; further: % of control where 0% means no effect). The settings on record: HCT-116 p53RE-bla, beta-lactamase FRET ratio, 16 h; stronger effect = higher value. The essentials:
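A beta-lactamase reporter under p53 response element control, stably carried by HCT-116 cells, reported pathway activation. Test compounds were applied for 16 hours at 37 C, and fluorescence was measured 2 hours after adding the B/G FRET substrate.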

Experiment [9] is described as follows: qHTS assay for small molecule disruptors of the mitochondrial membrane potential - 5 hr assay (AID 651755). Further: on the % scale 0 is the no-effect control and ±100 the full control effect; nearly all actives have a fitted effect of over 40% in size. The settings on record: JC-1-type ratio dye; series mostly up to 92.2 µM. The essentials:
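Membrane-potential dye readout: red aggregate (540 ex/590 em) versus green monomer (490 ex/535 em) fluorescence after 30 min dye loading, following 5 hr compound exposure at 37C of overnight-plated HepG2 cells.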

Experiment [10] has as its target Tumor necrosis factor (Homo sapiens) (UniProt P01375). Description: qHTS assay to identify small molecules that stimulate Tumor Necrosis Factor-alpha (TNF-alpha) secretion (AID 651757; active means well fitted curve in the direction sought with a large enough effect in the signal ratio; the % refers to the signal ratio; further: 0% is about no effect). The settings on record: Human cells, HTRF 665/615 ratio; series mostly up to 92.2 µM. In outline:
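THP-1 cells, 3000/well; compound 17 hrs, 37 C; add cryptate/XL665 anti-TNF-alpha antibody pair; 3 hr RT; TR-FRET (HTRF) read of secreted TNF-alpha. Quantitative HTS format.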

The target of experiment [11] is Peroxisome proliferator-activated receptor alpha (Homo sapiens) (UniProt Q07869). Put plainly: qHTS assay for small molecule agonists of the peroxisome proliferator-activated receptor alpha (PPARalpha) signaling pathway (AID 651778; active means well fitted curve in the direction sought with a large enough effect; an effect the other way counts as inactive or inconclusive; further: % of control where 0% means no effect). The settings on record: PathHunter PPARalpha complementation, chemiluminescence, 6 h; stronger effect = higher value. In outline:
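Chemiluminescence from complemented enzyme reported PPARalpha activation in cells after 6 hr of compound treatment at 37 C. The detection reagent was incubated for 60 min at room temperature, and compounds were scored as agonists.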

The target of experiment [12] is Nuclear receptor ROR-gamma (Homo sapiens) (UniProt P51449). Description: qHTS assay for small molecule antagonists of the retinoid-related orphan receptor gamma (ROR-gamma) signaling pathway (AID 651802; active means well fitted curve in the direction sought with a large enough effect; an effect the other way counts as inactive or inconclusive;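 further: CHO cells with doxycycline-induced ROR-gamma expression; luciferase reporter luminescence driven by ROR response element; on the % scale 0 is the no-effect control and ±100 the full control effect; nearly all actives have a fitted effect of over 60% in size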). The settings on record: ROR-gamma antagonist cell reporter assay; series mostly up to 92.2 µM. In outline: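 Luciferase read-out: ONE-Glo luminescence after 30 min at room temperature, following 16hr doxycycline induction at 37C, 5% CO2 of CHO cells with TET-inducible ROR and RORE-LUC reporter; decreased luminescence = reduced reporter activity.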
Nuclear receptor ROR-gamma (Homo sapiens), sequence (P51449 whole entry, looked up): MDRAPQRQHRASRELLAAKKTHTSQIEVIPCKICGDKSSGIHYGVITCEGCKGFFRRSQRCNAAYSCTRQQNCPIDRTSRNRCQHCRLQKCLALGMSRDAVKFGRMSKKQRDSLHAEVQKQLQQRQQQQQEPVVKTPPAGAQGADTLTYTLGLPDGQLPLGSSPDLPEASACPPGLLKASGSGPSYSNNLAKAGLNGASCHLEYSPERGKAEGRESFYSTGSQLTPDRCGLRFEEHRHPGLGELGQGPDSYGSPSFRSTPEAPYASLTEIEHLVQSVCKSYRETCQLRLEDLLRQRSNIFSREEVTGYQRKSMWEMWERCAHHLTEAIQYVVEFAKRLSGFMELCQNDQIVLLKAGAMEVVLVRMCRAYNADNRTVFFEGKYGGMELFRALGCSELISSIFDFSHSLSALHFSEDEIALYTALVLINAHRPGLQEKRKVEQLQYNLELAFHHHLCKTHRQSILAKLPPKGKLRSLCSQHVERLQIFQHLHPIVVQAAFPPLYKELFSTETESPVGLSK

Experiment [13] can be described thus: qHTS assay for small molecule agonists of the antioxidant response element (ARE) signaling pathway measured by Nrf2-dependant transcriptional activity (AID 720636; active means well fitted curve in the direction sought with a large enough effect in the repeat runs; an effect the other way counts as inactive or inconclusive;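 further: HepG2 cells with an ARE-driven luciferase reporter; % of control where 0% means no effect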). As to conditions: ARE-luc HepG2, Nrf2 luciferase reporter, 16 h; series mostly up to 92.4 µM. In outline:
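HepG2 ARE-luc reporter line, 1% dialyzed FBS; 6 hr attachment at 37 C, compound pinned in, 16 hr at 37 C/5% CO2; ONE-Glo, 30 min RT, luminescence read.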

The nature of experiment [14]: qHTS assay for small molecule antagonists of the retinoid-related orphan receptor gamma (ROR-gamma) signaling pathway - cell viability counter screen (AID 720652; active means well fitted curve in the direction sought with a large enough effect in the repeat runs; an effect the other way counts as inactive or inconclusive;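 further: CHO reporter cells with doxycycline-induced ROR-gamma expression; compound exposure lasted 16 hr before ATP read; on the % scale 0 is the no-effect control and ±100 the full control effect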). As to conditions: RORgamma reporter cell line viability counter screen; series mostly up to 92.2 µM. The essentials:
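CHO RORE-LUC/TET-ROR line, 1,000 cells/well, 37 C 5% CO2 5 hr; cpd or DMSO + doxycycline induction, 16 hr. CellTiter-Glo, 30 min RT, luminescence = ATP content.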

The nature of experiment [15]: qHTS assay for small molecule agonists of the antioxidant response element (ARE) signaling pathway measured by Nrf2-dependant transcriptional activity - cell viability counter screen (AID 720653; active means well fitted curve in the direction sought with a large enough effect in the repeat runs; an effect the other way counts as inactive or inconclusive; further: on the % scale 0 is the no-effect control and ±100 the full control effect). As to conditions: ARE-bla HepG2 viability, CellTiter-Glo ATP luminescence, 16 h; stronger effect = lower value. In outline:
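Cytotoxicity counter screen: intracellular ATP quantified by CellTiter-Glo luminescence in the same ARE-bla HepG2 plates, after 16 h compound exposure and a 2 h beta-lactamase substrate step.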

The target of experiment [16] is Retinoic acid receptor RXR-alpha (Homo sapiens) (UniProt P19793). Put plainly: qHTS assay for small molecule antagonists of retinoid X receptor alpha signaling (AID 588546).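 Further: cells stimulated with 9-cis-retinoic acid as agonist; on the % scale 0 is the no-effect control and ±100 the full control effect.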 As to conditions: HEK293T RXRa-UAS-bla, beta-lactamase ratio, antagonist mode. The essentials: as §1
Retinoic acid receptor RXR-alpha (Homo sapiens), sequence (P19793 whole entry, looked up): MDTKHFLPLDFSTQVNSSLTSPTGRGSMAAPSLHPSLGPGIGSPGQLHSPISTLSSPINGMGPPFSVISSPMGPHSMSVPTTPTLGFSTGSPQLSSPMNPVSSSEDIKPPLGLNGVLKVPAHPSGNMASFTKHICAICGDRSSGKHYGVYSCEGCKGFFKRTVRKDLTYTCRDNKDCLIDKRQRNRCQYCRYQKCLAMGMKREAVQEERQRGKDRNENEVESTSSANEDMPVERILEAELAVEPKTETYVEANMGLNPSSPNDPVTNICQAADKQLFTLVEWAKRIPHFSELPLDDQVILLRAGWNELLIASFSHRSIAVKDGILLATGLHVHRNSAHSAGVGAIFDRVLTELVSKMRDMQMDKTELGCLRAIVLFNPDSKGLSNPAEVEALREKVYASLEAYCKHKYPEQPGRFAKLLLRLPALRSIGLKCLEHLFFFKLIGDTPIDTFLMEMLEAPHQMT
A short description of experiment [17]: qHTS assay for small molecule activators of the nuclear factor-kappa B (NF-kB) signaling pathway (AID 651749; active means well fitted activation curve with a large enough effect in the signal ratio; the % refers to the signal ratio; further: % of control where 0% means no effect). As to conditions: NF-kB-bla ME-180 cells, beta-lactamase FRET ratio, 16 h; stronger effect = higher value. In outline:
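FRET-based beta-lactamase detection in ME-180 cells reports NF-kB response-element-driven transcription following overnight (16 hr) compound treatment.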

Experiment [18] is described as follows: qHTS assay for small molecule disruptors of the mitochondrial membrane potential - 1 hr assay (AID 651754). Further: on the % scale 0 is the no-effect control and ±100 the full control effect; nearly all actives have a fitted effect of over 35% in size. As to conditions: series mostly up to 92.2 µM. In outline: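 Read-out: dye fluorescence at 490 nm ex/535 nm em (monomers) and 540 nm ex/590 nm em (aggregates) in HepG2 cells. Compound exposure 1 hr at 37C, followed by 30 min dye loading.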
Experiment [19] can be described thus: qHTS assay for environmental chemicals that activate the Aryl hydrocarbon Receptor (AhR) signaling pathway (AID 651777; active means well fitted curve in the direction sought with a large enough effect; an effect the other way counts as inactive or inconclusive; further: % of control where 0% means no effect; nearly all actives have a fitted effect of over 15% in size). As to conditions: 1A2-DRE human hepatoma cells, luciferase, 24 h; activation: stronger effect = higher value. The essentials:
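Luminescence read-out: One-Glo added for 30 min at RT after 24 hr compound treatment (37 C, 5% CO2) of human hepatoma cells expressing a DRE/CYP1A2 promoter–luciferase reporter; increased signal indicates AhR activation.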

The nature of experiment [20]: qHTS assay to identify small molecules that stimulate interleukin-8 (IL-8) secretion (AID 651758; active means well fitted activation curve with a large enough effect in the signal ratio; the % refers to the signal ratio; further: 0% is about no effect). As to conditions: HTRF ratio (665/615); series mostly up to 92.2 µM. In outline: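 Secreted IL-8 measured homogeneously by TR-FRET (two labelled anti-IL-8 antibodies, 1-3 h at room temperature) after a 16 h, 37 C compound treatment of THP-1 cells at 2000 cells/well.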

Peroxisome proliferator-activated receptor alpha (Homo sapiens), sequence (Q07869 whole entry, looked up): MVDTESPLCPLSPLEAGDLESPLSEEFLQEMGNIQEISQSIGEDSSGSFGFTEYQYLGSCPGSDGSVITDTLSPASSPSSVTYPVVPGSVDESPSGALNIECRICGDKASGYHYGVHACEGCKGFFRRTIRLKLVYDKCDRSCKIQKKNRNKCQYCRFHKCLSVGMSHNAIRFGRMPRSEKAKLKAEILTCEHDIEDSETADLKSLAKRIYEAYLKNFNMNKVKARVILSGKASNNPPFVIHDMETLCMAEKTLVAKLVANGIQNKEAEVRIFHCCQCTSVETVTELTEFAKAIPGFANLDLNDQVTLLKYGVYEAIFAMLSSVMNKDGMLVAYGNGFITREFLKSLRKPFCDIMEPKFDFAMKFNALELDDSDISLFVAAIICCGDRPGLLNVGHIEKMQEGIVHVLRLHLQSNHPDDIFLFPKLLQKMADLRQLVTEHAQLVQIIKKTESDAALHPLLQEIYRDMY
Voltage-gated inwardly rectifying potassium channel KCNH2 (Homo sapiens), sequence (Q12809 whole entry, looked up): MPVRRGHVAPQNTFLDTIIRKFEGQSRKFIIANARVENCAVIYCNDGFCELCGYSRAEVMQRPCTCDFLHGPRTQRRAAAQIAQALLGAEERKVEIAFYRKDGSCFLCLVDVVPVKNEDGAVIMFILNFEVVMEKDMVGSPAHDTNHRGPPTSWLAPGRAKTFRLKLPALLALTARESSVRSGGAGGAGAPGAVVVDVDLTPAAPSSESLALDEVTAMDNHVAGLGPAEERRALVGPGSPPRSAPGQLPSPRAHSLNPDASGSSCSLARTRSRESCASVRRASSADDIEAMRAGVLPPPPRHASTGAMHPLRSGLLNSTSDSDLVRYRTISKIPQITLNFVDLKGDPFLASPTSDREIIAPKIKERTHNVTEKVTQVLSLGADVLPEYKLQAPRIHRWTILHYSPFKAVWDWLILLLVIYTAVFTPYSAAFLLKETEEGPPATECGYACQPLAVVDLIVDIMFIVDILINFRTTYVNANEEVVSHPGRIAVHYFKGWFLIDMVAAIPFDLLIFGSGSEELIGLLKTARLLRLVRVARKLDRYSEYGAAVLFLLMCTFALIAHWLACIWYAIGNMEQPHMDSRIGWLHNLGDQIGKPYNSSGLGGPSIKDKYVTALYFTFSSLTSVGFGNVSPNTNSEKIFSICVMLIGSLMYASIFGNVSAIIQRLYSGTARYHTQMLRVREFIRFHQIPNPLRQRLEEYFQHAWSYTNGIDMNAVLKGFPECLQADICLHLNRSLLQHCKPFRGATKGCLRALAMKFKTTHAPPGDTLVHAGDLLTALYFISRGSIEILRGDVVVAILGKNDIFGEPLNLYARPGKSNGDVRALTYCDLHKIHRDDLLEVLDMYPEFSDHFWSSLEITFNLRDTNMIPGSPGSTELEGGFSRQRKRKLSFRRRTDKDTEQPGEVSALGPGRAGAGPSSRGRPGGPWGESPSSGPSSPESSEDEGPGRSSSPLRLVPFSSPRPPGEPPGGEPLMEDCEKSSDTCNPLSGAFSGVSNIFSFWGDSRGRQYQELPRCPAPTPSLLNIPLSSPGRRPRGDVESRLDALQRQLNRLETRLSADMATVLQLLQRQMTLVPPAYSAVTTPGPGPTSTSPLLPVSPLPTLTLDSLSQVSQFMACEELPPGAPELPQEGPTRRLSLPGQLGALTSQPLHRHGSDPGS
Tumor necrosis factor (Homo sapiens), sequence (P01375 whole entry, looked up): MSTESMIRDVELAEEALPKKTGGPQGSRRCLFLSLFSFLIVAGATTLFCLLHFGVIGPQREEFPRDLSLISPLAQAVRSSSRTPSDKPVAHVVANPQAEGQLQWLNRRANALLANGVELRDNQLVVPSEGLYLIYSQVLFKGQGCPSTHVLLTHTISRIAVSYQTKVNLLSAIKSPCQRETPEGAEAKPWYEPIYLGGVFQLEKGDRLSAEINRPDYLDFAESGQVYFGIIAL

With `Nc1cc([N+](=O)[O-])ccc1C(=O)O`, the max response in experiment [1] is 8.72% and -23.6%; in experiment [4], -12.5% and -8.81%; in experiment [11], -7.92% (inactive) and -2.55% (inactive); in experiment [15] it was -7.64% (inactive) and 3.66% (inactive). The molecule was called inactive in experiment [2], in experiment [3] and in [13]. The activity change % (negative = inhibition) in [5] was 7.18% (inactive) and -9.31% (inactive). Besides, the Potency result in experiment [6], in [7], in experiment [9], in [10], in experiment [12] and in experiment [14] was “inactive” in each case. In addition, the activation in experiment [8] is -3.96% (inactive) and 3.5% (inactive).

For the molecule `NCCCCCCN`, the max response in experiment [1] was 1.96%; in experiment [4], -3.24%; in experiment [16], 17.1% (inactive); in [11] it was -4.8% (inactive); in experiment [15], -0.206% (inactive). Moreover, the molecule was called inactive in experiment [2], in experiment [3] and in [13]. For the same molecule, the Potency result in experiment [6], in experiment [18], in [9], in experiment [10], in [12] and in [14] was “inactive” throughout. Besides, the activation in experiment [8] was -1.12% (inactive); in experiment [17] it was -0.106% (inactive); in experiment [19], 0.0666% (inactive).

With `CCCCCCC(=O)O`, the max response is -3.5% in experiment [1], -1.09% in experiment [4], 14.5% (inactive) in experiment [11] and -2.08% (inactive) in [15]. Besides, the result in [2], in experiment [3] and in experiment [13] was inactive. The activity change % (negative = inhibition) in experiment [5] was -7.74% (inactive). The Potency result in experiment [6], in experiment [9], in experiment [10], in experiment [12] and in [14] was “inactive” throughout. Also, the activation in [8] is -5.16% (inactive).

Turning to `C=CCOC(=O)COCCC(C)C`, the max response in experiment [1] was -2.63%; in experiment [4], -11.5%; in [16], 9.99% (inactive); in experiment [11], -5.81% (inactive); in [15], 5.49% (inactive). Further, the molecule was called inactive in [2], in [3] and in experiment [13]. Besides, the Potency result in experiment [6], in [7], in experiment [18], in experiment [10] and in experiment [12] was “inactive” throughout. Further, the activation in [17] is -0.303% (inactive); in [19] it was -0.312% (inactive).

For the molecule `Cc1ccc(C)c(O)c1`, the max response in experiment [1] was 0.17%; in [4], -5.88%; in [11], -1.27% (inactive); in [15], 0.808% (inactive). The molecule was called inactive in experiment [2], in experiment [3] and in [13]. Moreover, the activity change % (negative = inhibition) in [5] was 1.01% (inactive). Also, the Potency entry in experiment [6], in [9], in experiment [10], in experiment [20], in [12] and in experiment [14] was “inactive” throughout. The activation in experiment [8] was 0.75% (inactive).

For the molecule `Clc1ccccn1`, the results for the max response in experiment [1], in experiment [4] and in experiment [11] were -14.3%, -9.05% and -1.35% (inactive), respectively. For the same molecule, the result in [2], in [3] and in experiment [13] was inactive. Besides, the activity change % (negative = inhibition) in experiment [5] was -6.15% (inactive). The Potency entry in experiment [6], in experiment [7], in experiment [18], in experiment [9], in [10] and in [12] was “inactive” throughout. In addition, the activation in experiment [8] is -3.75% (inactive); in [17], -1% (inactive).

As to `Cc1cccc2ccccc12`, the max response in experiment [1] was -13.1%; in experiment [4] it was -10.1%; in experiment [16], 0.915% (inactive); in [11] it was -1.89% (inactive); in experiment [15] it was -3.61% (inactive). The result in [2], in experiment [3] and in experiment [13] was inactive. Besides, the Potency entry in [6], in experiment [7], in experiment [18], in [9], in [10] and in experiment [12] was “inactive” in each case. The Potency result in experiment [14] is “inactive”. The activation in [17] is -1.12% (inactive).

Values taken from PubChem BioAssay (NCATS).
